According to PubChem BioAssay (EPA / NIEHS):
Inconclusive results are not listed. Activity calls are given as the source filed them. How the source made its calls: active means hit-call score of the fitted dose curve at least 0.9, where 1 is the maximum; inconclusive means response in the unintended direction; inactive means score below 0.9.

Read-out: xenobiotic metabolism (CYP1A2), CYP1A2 (gene 1544)
Experiment: CLD_CYP1A2_6hr: CellzDirect (CLD) Gene Expression Assay for xenobiotic metabolism (CYP1A2) at 6 hours (AID 2283663);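 on AC50: potency is for induction meaning a rise in mRNA above DMSO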
Protocol: CLD_6hr is a cell-based, multiplexed-readout assay that uses hepatocyte, a human liver primary cell, with measurements taken at 6 hours after chemical dosing in a 96-well plate.CLD_CYP1A2_6hr is one of 16 assay component(s) measured or calculated from the CLD_6hr assay. It is designed to make measurements of mRNA induction, a form of inducible reporter, as detected with chemiluminescence signals by Quantitative Nuclease Protection Assay (qNPA) technology.Data from the assay component CLD_CYP1A2_6hr was analyzed at the endpoint, CLD_CYP1A2_6hr, in the positive analysis fitting direction relative to DMSO as the negative control and baseline of activity. Using a type of inducible reporter, gain-of-signal activity can be used to understand changes in the reporter gene as they relate to the gene CYP1A2. Furthermore, this assay endpoint can be referred to as a primary readout. To generalize the intended target to other relatable targets, this assay endpoint is annotated to the cyp intended target family, where subfamily is xenobiotic metabolism.
Human hepatocyte cultures were treated daily for two consecutive days with fresh dosing solutions containing appropriate concentrations of the 320 ToxCast chemicals (chemical identities were blinded to CellzDirect and other ToxCast collaborators), vehicle control (0.2% DMSO), and positive control inducers as summarized in Table 1. Due to the large number of treatment groups and chemicals examined, the ToxCast chemicals were divided into two groups (spanning two independent cultures of hepatocytes from separate donor preparations (Hu778: ToxCast plates 1 and 2; Hu776: ToxCast plates 3 and 4). Each preparation of human hepatocyte cultures was treated with respective vehicle control, medium only control, set of six positive controls/reference chemicals for the five hepatic receptor pathways, and a subset of eight of the ToxCast chemicals (indoxacarb, pyrithiobac-sodium, norflurazon, cyhalofop-butyl, methomyl, thiram, acetochlor, and propiconazole). These replicate data, coupled with internal replicates designed within the blinded ToxCast chemical library, provided additional data to evaluate interindividual differences between hepatocyte preparations and their potential impact on chemical profiles.Cell morphology and integrity were evaluated using phase-contrast microscopy as an indicator of hepatocyte cell health (Tyson & Green, 1987). Cultures for each treatment group (i.e., media, vehicle [0.2% DMSO], positive control inducers [multiple concentrations], and the ToxCast chemicals [multiple concentrations]) were observed and cell morphology was assessed relative to vehicle control cultures at each harvest time point (0, 6, 24, or 48 h). […] Images were evaluated at the conclusion of the study to assess changes in cell integrity and account for the effects of chemical exposure on uncharacteristic changes in concentration-dependent gene expression profiles. The results from these determinations of apparent cytotoxicity were annotated (yes/no) alongside the corresponding qNPA data for reference.At the conclusion of each treatment period, hepatocyte cultures (96-well) were washed with 1 volume of HBSS, lysed by addition of 25 ul ArrayPlate lysis buffer (HTG, Tucson, AZ), and 70 ul/well of Denaturation Oil, denatured by incubation at 95C for 10 min, and frozen at approximately -70C until analysis by nuclease protection assay (qNPA) (Roberts et al., 2007). For qNPA analysis, cell lysates were thawed at 50C for approximately 30 min, qNPA probes were added, and samples were incubated at 95C for 10 min to begin the detection process by denaturing the target RNA, dissociating the duplexes and secondary structure hybridization. At the conclusion of the hybridization period, S1 nuclease reagent was added to each sample to digest all nonprotected nucleotides at 50C for 60-90 min. […]

SMILES | outcome | AC50
O=[N+]([O-])/N=C1\NCCN1Cc1ccc(Cl)nc1 | inactive | –
O=C(NC(=O)c1c(F)cccc1F)Nc1ccc(OC(F)(F)C(F)OC(F)(F)F)c(Cl)c1 (stereo not given) | inactive | –
CCC(C)(NC(=O)c1cc(Cl)c(C)c(Cl)c1)C(=O)CCl (stereo not given) | inactive | –
COP(=S)(OC)Oc1ccc(SC)c(C)c1 | – | 5.14 µM (active)
O=S(=O)(O)C(F)(F)C(F)(F)C(F)(F)C(F)(F)C(F)(F)C(F)(F)C(F)(F)C(F)(F)F | inactive | –
CCc1ccc(C(=O)NN(C(=O)c2cc(C)cc(C)c2)C(C)(C)C)cc1 | – | 33.7 µM (active)
CNC(=O)/C=C(\C)OP(=O)(OC)OC | inactive | –
C[C@H]1[C@H](c2ccc(Cl)cc2)SC(=O)N1C(=O)NC1CCCCC1 | inactive | –
CNC(=O)Oc1cccc(N=CN(C)C)c1 | inactive | –
COC(=O)c1ccccc1CS(=O)(=O)NC(=O)Nc1nc(OC)cc(OC)n1 | inactive | –
O=C(O)COc1ccc(Cl)cc1Cl | – | 1.89 µM (active)
CCOCN(C(=O)CCl)c1c(C)cccc1CC | inactive | –
Clc1ccccc1-c1nnc(-c2ccccc2Cl)nn1 | inactive | –
CC(C)(C)C(O)C(Oc1ccc(Cl)cc1)n1cncn1 (stereo not given) | inactive | –
CC(C)OC(=O)Nc1cccc(Cl)c1 | – | 3.11 µM (active)
CCC(C)Nc1c([N+](=O)[O-])cc(C(C)(C)C)cc1[N+](=O)[O-] (stereo not given) | – | 5.44 µM (active)
N#Cc1c(Cl)c(Cl)c(Cl)c(C#N)c1Cl | – | 31.7 µM (active)
CNC(=O)Oc1ccccc1OC(C)C | inactive | –
O=C(Nc1ccccc1)Nc1cnns1 | – | 3.08 µM (active)
COC(=O)c1ccccc1S(=O)(=O)NC(=O)Nc1nc(C)nc(OC)n1 | inactive | –

SMILES | outcome | AC50
CNC(=O)CSP(=S)(OC)OC | – | 0.327 µM (active)
CCS(=O)(=O)c1cccnc1S(=O)(=O)NC(=O)Nc1nc(OC)cc(OC)n1 | inactive | –
COc1cc(OC)nc(NC(=O)NS(=O)(=O)c2cc(NC=O)ccc2C(=O)N(C)C)n1 | inactive | –
COP(=O)(OC)OC=C(Cl)Cl | inactive | –
OCCOc1ccccc1 | inactive | –
CN1CSC(=S)N(C)C1 | inactive | –
CCOc1nc(NC)nc(NC(=O)NS(=O)(=O)c2ccccc2C(=O)OC)n1 | inactive | –
Cc1[nH]c(=O)n(C(C)(C)C)c(=O)c1Cl | inactive | –
CCN(CC)C(=O)SCc1ccc(Cl)cc1 | inactive | –
CCCN(CCOc1c(Cl)cc(Cl)cc1Cl)C(=O)n1ccnc1 | – | 0.0805 µM (active)
CCCN(CCC)c1c([N+](=O)[O-])cc(C(F)(F)F)cc1[N+](=O)[O-] | inactive | –
CC(C)N(C(=O)COc1nnc(C(F)(F)F)s1)c1ccc(F)cc1 | inactive | –
O=C(O)CCCOc1ccc(Cl)cc1Cl | inactive | –
CC(C)(C)C(O)/C(=C\c1ccc(Cl)cc1Cl)n1cncn1 (stereo not given) | inactive | –
[2H]C1([2H])[n+]2ccccc2-c2cccc[n+]2C1([2H])[2H] | inactive | –
COc1nn(CSP(=S)(OC)OC)c(=O)s1 | – | 2.89 µM (active)
COC(=O)c1ccccc1S(=O)(=O)NC(=O)N(C)c1nc(C)nc(OC)n1 | – | 20 µM (active)
CC1(C)C(C=C(Cl)Cl)C1C(=O)OC(C#N)c1ccc(F)c(Oc2ccccc2)c1 (stereo not given) | inactive | –
N#CN | inactive | –
COP(=S)(OC)Oc1ccc([N+](=O)[O-])cc1 | – | 3.16 µM (active)
